Many of the other results were omitted from the sample, so hits are more common in it than they were.
HIV RNase H inh-1: inhibitors of HIV-1 reverse transcriptase RNase H; P04585; RT-RNase H RNA/DNA duplex cleavage, fluorescence; inhibition, % at 10 µM; hit rate 1.9% among 65,000; AID 565; in the data active = inhibition above about 50%
HIV RNase H inh-2: confirmation of HIV-1 reverse transcriptase RNase H inhibitors | shares compounds with HIV RNase H inh-1 | Recombinant RT RNase H, fluorescent RNA/DNA duplex cleavage | inhibition, % at 10 µM | hit rate 39% among 1,000; in the data active = inhibition above about 48%
Numbers without * were called inactive; ? = inconclusive.

SMILES	HIV RNase H inh-1	others
COCC(=O)N(C)c1nnc(-c2cnc(C)cn2)s1	-19
CCC(C)NC(=O)CSC1=Nc2ccccc2C2=NC(CC(=O)NCc3ccccc3)C(=O)N12 (stereo not drawn)	-2
O=C(c1ccco1)N1CCN(S(=O)(=O)Cc2ccc(Cl)cc2)CC1	-14
O=C(c1ccco1)N1CCN(C(=O)c2cc(-c3ccccn3)nc3ccccc23)CC1	0
C/C(N)=C(\C#N)C(=O)NCc1ccccn1	-5
Cn1c(Cc2ccccc2)nnc1SCC(=O)Nc1ccc2c(c1)OCO2	-4
Cc1ccccc1Nc1nnc(SCC(=O)NC(=O)NCc2ccco2)s1	67*	HIV RNase H inh-2=20
COc1ccccc1NC(=O)c1cc2ccc(O)cc2o/c1=N\O	-12
O=C1c2cccc3c(Cl)ccc(c23)C(=O)N1O	-12
COc1cccc2sc(N3CCN(c4nc5ccccc5s4)CC3)nc12	71*	HIV RNase H inh-2=?
Cc1cc(C(=O)NCCC2=CCCCC2)c(C)o1	-21
CCOC(=O)c1c(N)sc(C(N)=O)c1C	6
COc1ccc(-c2nnc(SCC(=O)NC(C)c3ccccc3)o2)cc1OC (stereo not drawn)	-15
O=C(c1ccc(F)cc1)C1CCN(C(=O)c2ccncc2)CC1	88*	HIV RNase H inh-2=42
O=C(Nc1nnc(-c2ccc3c(c2)OCCO3)o1)c1ccc(Cc2ccccc2)cc1	59*	HIV RNase H inh-2=10
CS(=O)(=O)N1CCCC(C(=O)NCCCN2CCc3ccccc3C2)C1 (stereo not drawn)	-5
CC(=O)C(Sc1nc(-c2ccco2)nc2c1c(=O)n(C)c(=O)n2C)C(=O)N(C)C (stereo not drawn)	-2
Cc1ccc(-c2nnn(CCC(=O)NC3CCCC3)n2)cc1	3
CC1(C)Cc2c(c(N3CCOCC3)nc3sc(-c4ccc(C(=O)O)o4)c(N)c23)CO1	8
CCCc1nc2ccccc2n2cc3c(=O)n(C)c(=O)n(C)c3c12	-68
CCC(C)n1ncn(-c2ccc(N3CCN(c4ccc(OCC5COC(Cn6cncn6)(c6ccc(Cl)cc6Cl)O5)cc4)CC3)cc2)c1=O (stereo not drawn)	73*	HIV RNase H inh-2=37
C=CCOC(=O)CN1C(=O)c2ccccc2C1=O	-51
COc1ccc(C(c2nnnn2CCc2ccccc2)N2CCN(C3CCCC3)CC2)cc1OC (stereo not drawn)	-8
COc1ccccc1-n1cnnc1SCC(=O)c1ccc[nH]1	-43
NCCCCCc1nnc(SCC(=O)c2ccc(Cl)cc2)o1	-7
SMILES	HIV RNase H inh-1	others
O=C(O)c1cccnc1SC1CC(=O)N(c2cccc(C(F)(F)F)c2)C1=O (stereo not drawn)	14
Cc1ccc(-n2nnnc2SCC(=O)N2c3ccccc3NC(=O)C2(C)C)cc1	-21
O=C1CC(c2cccc(Cl)c2)Cc2nc(N3CCN(c4ccccc4)CC3)ncc21 (stereo not drawn)	3
CCOc1ccc(-n2c(SCC)nc3c(c2=O)SCC3)cc1	4
COC(=O)c1ccc(OCCn2cnc3ccccc3c2=O)cc1	-13
O=C(N1CCN=C1SCc1cccnc1)C12CC3CC(CC(C3)C1)C2	-19
N#Cc1c(NC(=O)c2ccncc2)sc2c1CCC2	64*	HIV RNase H inh-2=25
CCOC(=O)N1CCC(N2Cc3cccc(C(=O)NCc4ccc5c(c4)OCO5)c3C2=O)CC1	-1
Cc1ccc2[nH]c(=O)c(CN(Cc3ccccc3Cl)C(=O)N3CCOCC3)cc2c1	-8
CC1CCc2c(sc3nc(SCc4nc(-c5ccccc5)no4)n(C)c(=O)c23)C1 (stereo not drawn)	10
CCOC(=O)c1sc(NC(=O)C2CCCO2)c(C(=O)OCC)c1C (stereo not drawn)	23
COc1ccc(OCc2nn3c(Cn4cnc5ccccc54)nnc3s2)cc1	-24
CCOC(=O)c1c(C)[nH]c(NC(=O)N2CCOCC2)c1C	1
O=C(CS(=O)(=O)Cc1ccccc1)Nc1nc2c(s1)CCCC2	-5
COc1ccc(-c2cc(C(=O)N3CCN(C(c4ccccc4)c4ccccc4)CC3)no2)cc1	-4
COc1ccc(C2=Nn3c(nnc3-c3ccccn3)SC2)cc1	-9
O=C(NCc1ccccc1)c1cnc2n(c1=O)CCS2	0
CCCOc1ccc2ccccc2c1/C=N/n1c(C)nnc1-n1nc(C)cc1C	-58
